From PubChem BioAssay
In the library only some 6.1% were active in any assay of this set; here they are far more common.
M1 ag = activates the M1 muscarinic receptor. CHO-M1 cells, Fluo-4 calcium fluorescence, agonist mode; stronger effect = higher value. B-score at 10 µM. 3% of 64,000 active. AID 626;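 active = fluorescence rise, raw or as B-score row- and column-corrected plate score, outside the 99.7% band of its plate's samples, either direction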
Hsp90 block = displaces geldanamycin probe from tumor Hsp90 | NCI-N417 lysate Hsp90, Cy3B-geldanamycin FP displacement | inhibition, % at 30 µM | 0.35% of 64,000 active;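 active = inhibition above 50%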;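 note: 0% = tracer plus lysate wells and 100% = tracer alone without lysate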
M1 antagonist = blocks the rat M1 muscarinic receptor response to acetylcholine; P08482; CHO-M1 cells, Fluo-4 calcium, ACh EC80 antagonist mode; stronger effect = lower value; B-score at 10 µM; 3.4% of 64,000 active;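 active = calcium fluorescence response, raw or row-and-column corrected B-score, differing from the plate sample mean either way at a set confidence level, mostly lower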
MKP-1 inh = human dual specificity phosphatase 1 inhibition; P28562; recombinant MKP-1, OMFP hydrolysis fluorescence; inhibition, %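 (compounds tested at a single concentration somewhere between 10 and 100 µM)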; 0.15% of 65,000 active; AID 374;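 active = inhibition above about 50%, limit read from the data; inconclusive = inhibition over screen mean plus 3 SD, below that limit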;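 note: 0% = DMSO max control wells and 100% = wells with enzyme stopped by NaOH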
MMP-13 inhibitor = MMP13 (human) collagenase inhibition | P45452 | MMP-13 fTHP FRET cleavage, Mca fluorescence | inhibition, % at 4 µM | 0.07% of 65,000 active;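 active = inhibition above the mean of compound-free control plate wells plus 3 SD, cut at about 14% in these data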;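 note: 0% = DMSO wells and 100% = wells with reference MMP-13 inhibitor after basal subtraction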
Cdc25B inh = inhibitors of human Cdc25B phosphatase; recombinant Cdc25B, OMFP fluorescence Ex485/Em525; inhibition, %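 (compounds tested at 10 µM final in the well)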; 0.1% of 65,000 active; AID 368; in the data active = inhibition above about 50%
M1 agonist conf = confirmation of rat M1 muscarinic receptor agonists | shares compounds with M1 ag | CHO-M1 cells, Fluo-4 calcium fluorescence, agonist mode; actives lie on both sides | fluorescence change (max-min) at 10 µM | 19% of 1,700 active;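 active = fluorescence change differs from the solvent-only DMSO control mean at a set confidence level in both duplicate runs; inconclusive = differs from solvent-only control mean in just one of two runs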;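 note: an EC20 dose of acetylcholine follows compound addition during the same imaging run; raw fluorescence intensity difference in instrument units with no normalization to controls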
M4 agonist ctr = rat M4 muscarinic agonism, M1 counter-screen. AID 1741. 9% of 1,700 active. CHO M4/Gqi5 cells, Fluo-4 calcium fluorescence, agonist mode; actives lie on both sides. fluorescence change (max-min) at 10 µM. shares compounds with M1 ag;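 active = fluorescence change differing from the plate's solvent-only control wells at 99.7% confidence in both duplicates, whether higher or lower; inconclusive = differs from solvent controls in only one of two duplicates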
Target sequence (P08485 whole entry, looked up): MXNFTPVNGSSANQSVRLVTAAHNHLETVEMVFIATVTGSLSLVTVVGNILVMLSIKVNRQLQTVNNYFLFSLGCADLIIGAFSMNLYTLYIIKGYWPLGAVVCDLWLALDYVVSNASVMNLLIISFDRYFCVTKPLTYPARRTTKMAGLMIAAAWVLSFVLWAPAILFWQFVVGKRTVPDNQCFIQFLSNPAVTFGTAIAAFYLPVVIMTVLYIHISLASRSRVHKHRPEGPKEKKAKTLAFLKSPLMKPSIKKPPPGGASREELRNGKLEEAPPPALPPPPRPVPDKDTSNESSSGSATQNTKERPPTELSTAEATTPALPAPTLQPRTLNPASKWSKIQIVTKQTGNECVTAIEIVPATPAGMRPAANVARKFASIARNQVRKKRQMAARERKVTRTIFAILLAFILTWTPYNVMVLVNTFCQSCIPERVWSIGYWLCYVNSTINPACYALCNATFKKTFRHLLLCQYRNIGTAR
* = called active by the depositor; ? = inconclusive; · = not tested or not shown.

SMILES	M1 ag	Hsp90 block	M1 antagonist	MKP-1 inh	MMP-13 inhibitor	Cdc25B inh	M1 agonist conf	M4 agonist ctr
O=C(Nc1ccc(-c2noc(-c3cccs3)n2)cc1)c1cccnc1	0.17	0	-0.58	13	-1	-6	·	·
CCCN(CCC)S(=O)(=O)c1ccc(C(=O)N2CCC(=O)c3ccccc32)cc1	3.3*	-5	-2.8*	9	0	-7	-18	-64
COc1ccc(S(=O)(=O)N2Cc3ccccc3CC2C(=O)O)cc1OC (configuration not stated)	-0.45	0	-0.81	14	2	-9	·	·
O=C(O)c1ccccc1NCN1C(=O)C2CC=C(Cl)CC2C1=O (configuration not stated)	-2.2*	0	-0.34	2	-51	6	-26*	?
COc1ccc2[nH]c(=O)c(CN(CCO)C(=O)c3ccccc3F)cc2c1	·	-1	·	1	-36	0	·	·
O=C(CCNS(=O)(=O)c1cccc2nsnc12)N1CCc2ccccc21	-0.37	-3	0.21	-18	4	-11	·	·
CCN(CC)CCCCOc1ccccc1OC	-0.38	1	-0.27	7	0	-8	·	·
CCN=C(NCC)SC1CC(=O)N(c2ccccc2)C1=O (configuration not stated)	10*	-1	-2.1	3	7	-2	-11	-28
COc1cccc(=O)c2c(C)oc(C)c12	44*	-2	0.71	27	-16	-6	536*	502*
O=C(Cn1ncc2c(=O)oc3ccccc3c21)N1CCc2ccccc2C1	-0.69	-4	0.028	7	-2	6	·	·
Cc1ccc(C2C(C#N)=C(N)SC(N)=C2C#N)c(C)c1	11*	-18	-0.03	2	-4	-17	-15	-49
CCOC(=O)c1ccc(S(=O)(=O)Nc2cc(C(C)(C)C)no2)cc1	7.6*	3	0.42	14	-10	4	-12	-16
O=C(Nc1ccc2c(c1)OCCO2)C1CCCN(S(=O)(=O)Cc2ccccc2)C1 (configuration not stated)	-0.51	3	-0.66	-6	5	-10	·	·
CCNc1nc(CC)nc2c1oc1ccccc12	-1.1	·	-1.3	7	1	-20	·	·
CCOC(=O)c1ccccc1NS(=O)(=O)c1ccccc1F	1.5	0	0.67	-7	-6	-14	·	·
Cc1c(C(=O)OCCOC(C)C)[nH]c2c1C(=O)CC(c1ccco1)C2 (configuration not stated)	6.7*	-3	-2*	-7	1	-5	?	-80*
CCOC(=O)c1coc(CNC(=O)c2c(C)oc3c2CCCC3)c1	15*	-6	0.27	-24	3	-3	?	-49
COc1ccc(N(C)S(=O)(=O)c2cccc3cccnc23)c(OC)c1	5.2*	-1	-1.2	2	0	-8	?	-61
C=CCn1c(SCCOC)nc2c1c(=O)[nH]c(=O)n2C	-0.18	-1	0.8	13	0	10	·	·
Cc1ccccc1OCC(O)Cn1c(SC(C)C)nc2c1c(=O)[nH]c(=O)n2C (configuration not stated)	6.9*	18	-0.76	22	0	5	-16	-28
CCOC(=O)C1CCCN(C(=O)c2ccc(CS(=O)(=O)c3ccc(C)cc3)o2)C1 (configuration not stated)	34*	-2	0.7	-7	6	-15	261*	-15
CC1Cc2ccccc2N1C(=O)CCNS(=O)(=O)c1cccc2nsnc12 (configuration not stated)	2.7*	-1	-0.04	-6	4	-8	?	?
O=C(OCC(=O)N1CCN(C(=O)c2ccco2)CC1)c1ccccc1OCc1ccc(Cl)cc1	4.5*	1	0.083	31	-21	-18	-18	?
Cc1c(Nc2nc3ccccc3nc2N2CCN(c3ccccc3)CC2)c(=O)n(-c2ccccc2)n1C	3.6*	-6	-0.61	10	3	8	-7.7	-11
O=C(Nc1nccs1)C12CC3CC(C1)CC(C(=O)Nc1nccs1)(C3)C2	4*	-6	-0.31	2	5	0	?	-40
SMILES	M1 ag	Hsp90 block	M1 antagonist	MKP-1 inh	MMP-13 inhibitor	Cdc25B inh	M1 agonist conf	M4 agonist ctr
Cc1c(NC(=O)c2cccc(F)c2)c(=O)n(-c2ccccc2)n1C	8.9*	-2	-6.5*	-2	-3	5	-14	?
COC(=O)c1cc(NC(=O)C2COc3ccccc3O2)ccc1Cl (configuration not stated)	5.7*	-7	-0.6	3	2	1	-17	-33
O=C(Nc1cccc(-c2cn3cccnc3n2)c1)c1ccco1	0.82	-3	0.041	-2	-384	-12	·	·
CCCCCCn1c(N2CCC(C(N)=O)CC2)nc2c1c(=O)n(C)c(=O)n2C	0.56	-2	-0.4	-11	5	0	·	·
O=C(CSCc1c(F)cccc1Cl)NCc1ccco1	1.5*	-2	-0.42	-4	0	3	-17	-23
O=c1nccc(NCc2ccco2)[nH]1	0.001	-1	0.1	-20	3	-7	·	·
CCN(CCCNC(=O)c1ccc(N2CCCC2=O)cc1)c1cccc(C)c1	-1.5	3	-2.4	26	0	8	·	·
O=c1cc(CSc2nnc(-c3cccs3)n2Cc2ccccc2)nc2sc3ccccc3n12	4.2*	-6	-0.36	41	-3	3	4.4	-14
CCCn1nnnc1SCC(=O)NCc1ccccc1	-0.012	-1	-0.0089	11	1	-18	·	·
CCCS(=O)(=O)c1nc(S(=O)(=O)c2ccc(C)cc2)c(N2CCCC2)s1	-1.5	-5	-0.46	1	2	1	·	·
COC(=O)c1ccc(CSc2ccc3nnc(-c4ccccn4)n3n2)o1	0.3	-2	0.51	2	-5	-1	·	·
COCCNC(=O)C(c1cccs1)N(C(=O)Cn1nnc2ccccc21)c1cccc(C(C)=O)c1 (configuration not stated)	-0.036	-3	0.48	5	-2	-2	·	·
CCOC(=O)Cc1csc(SCc2nc3ccccc3c(=O)[nH]2)n1	-0.03	-2	0.44	8	6	-6	·	·
CCCCN1Cc2cc(C(=O)c3cc(F)ccc3O)cnc2NC1=O	-0.19	-1	-0.28	8	-11	-5	·	·
COc1cc2[nH]c(=O)n(CCCCCC(=O)N3CCN(c4ccccc4)CC3)c(=O)c2cc1OC	2.8*	·	-1.8	·	5	·	-6.8	-12
